Compounds with a hit are over-represented: about 0.92% of the library has one in this group of screens.
LAP4 TOR yeast: modulators of TOR pathway LAP4-GFP in S. cerevisiae. 320,000 compounds, 0.34% hits. S. cerevisiae LAP4-GFP multiplex, flow cytometry GFP, 3 h; median GFP as percent of DMSO wells. AID 2023. GFP response vs DMSO, % at 10 µM;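 active = GFP response vs DMSO above a set limit, about the screen mean plus 3 SD, cut at about 150% in these data; inconclusive = under 70 cell events counted for the yeast strain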
RPL19A TOR yeast: modulators of TOR pathway RPL19A-GFP in S. cerevisiae. 330,000 compounds, 0.3% hits. percent response vs DMSO, % at 10 µM. S. cerevisiae RPL19A-GFP strain, flow cytometry, 3 h; hits give low values;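 active = percent response vs DMSO below 50%; inconclusive = fewer than 70 events counted for the yeast strain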;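 note: median channel GFP fluorescence of the barcoded RPL19A-GFP strain; ratio of sample median GFP to plate DMSO average so 100% = DMSO; lower means less RPL19A-GFP as with rapamycin TOR inhibition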
CIT2 TOR yeast: alters CIT2-GFP fluorescence in TOR pathway yeast screen; S. cerevisiae CIT2-GFP strain, flow cytometry, 3 h; 100 means same as DMSO wells; GFP response vs DMSO, % at 10 µM; 320,000 compounds, 0.065% hits;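 active = GFP response relative to DMSO above a set limit, near the screen mean plus 3 SD, cut at about 150% in these data; inconclusive = Fewer than 70 cells measured for a yeast strain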;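 note: ratio of well median GFP fluorescence to mean of DMSO wells on the plate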
AGP1 TOR yeast: yeast TOR pathway AGP1-GFP modulation; AID 2066; 320,000 compounds, 0.02% hits; S. cerevisiae AGP1-GFP multiplex flow cytometry, 3 h; GFP as percent of DMSO wells; GFP response vs DMSO, % at 10 µM;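 active = GFP response relative to DMSO above a set limit, near screen average plus 3 SD, cut at about 150% in these data; inconclusive = fewer than 70 cells counted for the yeast strain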;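 note: median GFP channel fluorescence of the gated AGP1 strain per well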
MEP2-GFP yeast: yeast TOR pathway MEP2-GFP modulation; 330,000 compounds, 0.51% hits; S. cerevisiae MEP2-GFP strain, flow cytometry GFP, 3 h; 100% = DMSO control level; GFP response vs DMSO, % at 10 µM; AID 2016;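 active = GFP response versus DMSO above a set limit, roughly screen mean plus 3 SD, cut at about 180% in these data; inconclusive = fewer than 70 cells counted for a yeast strain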;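 note: median GFP fluorescence of the barcode-gated MEP2-GFP cells per well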
Active calls of the source: *; ? = inconclusive; . = not tested or not shown; [ ] = remark or other dose.

SMILES | LAP4 TOR yeast | RPL19A TOR yeast | CIT2 TOR yeast | AGP1 TOR yeast | MEP2-GFP yeast
CCOc1cc(/C=C2\C(=N)N3N=C(S(=O)(=O)CC)SC3=NC2=O)ccc1OC(=O)c1ccco1 | 79 | 47* | 92 | 28 | 129
CCn1c(SCC(=O)Nc2ccc(F)cc2)nnc1-c1cnccn1 | 84 | 38*[may fluoresce violet] | ? | 19 | 169
C=C(C)[C@H]1CC=C(C)/C(=N/NC(=O)CNc2ccccc2OC)C1 | 119 | 31*[may fluoresce violet] | ? | ? | 223*[may fluoresce violet]
Cc1cc(-c2csc3nc[nH]c(=S)c23)cc(C)c1C | 142 | 97 | 100 | 134 | 185*
CC(COc1ccccc1Cc1ccccc1)N1CCCCC1 (stereo unspecified) | 105 | 101 | 97 | 99 | 98
COc1cccc2cc3c(=O)oc4ccccc4c3nc12 | 87 | 62 | ? | . | 187*[may fluoresce violet]
CC(=O)c1cccc([N+](=O)[O-])c1 | 99 | 95 | 93 | 98 | 97
Cc1cc(C)nc(NS(=O)(=O)c2ccc(N3C(=O)C4CC=C(Cl)CC4C3=O)cc2)n1 (stereo unspecified) | ? | 12*[may fluoresce violet] | ? | ? | ?
CCc1ccc(C2=NN(CCC(=O)NCc3cccs3)C(=O)CC2)cc1 | 98 | 102 | 96 | 99 | 101
COc1ccc(-c2cc(C(=O)N3CCN(C(c4ccccc4)c4ccccc4)CC3)no2)cc1 | 85 | 41*[may fluoresce violet] | ? | ? | 201*[may fluoresce violet]
O=C(CSc1nc2ccccc2c(=O)n1-c1ccc(OC(F)F)cc1)NC1CC1 | 97 | 94 | 108 | 102 | 95
CCOC(=O)CC1C(=O)NCCN1S(=O)(=O)c1ccc(NC(C)=O)cc1 (stereo unspecified) | 103 | 92 | 150*[may fluoresce green] | 112 | 111
COc1ccccc1N=c1oc2cc(O)ccc2cc1C(=O)NCC1CCCO1 (stereo unspecified) | 100 | 102 | 96 | 95 | 100
O=C(COc1ccc(Br)cc1)Nc1ccc(-c2nnc(-c3ccco3)o2)cc1 | 110 | 48*[may fluoresce violet] | ? | 24 | 177*[may fluoresce violet]
Cc1cc(C)n(C(=O)/C(C#N)=N\Nc2ccccc2[N+](=O)[O-])n1 | 183* | 94 | 90 | 105 | 134
Cn1c(CSCc2ccc(Cl)c(Cl)c2)n[nH]c1=S | 101 | 99 | 94 | 95 | 99
CCOC(=O)c1c(C)[nH]c(C)c1C(=O)COC(=O)/C=C/c1cccc(C(F)(F)F)c1 | 95 | 97 | 93 | 86 | 99
CN(C(=O)CSc1nc(O)cc(=O)n1-c1ccccc1F)c1ccccc1 | 94 | 98 | . | 102 | 101
O=C1COc2ccc(C(=O)COC(=O)c3ccccn3)cc2N1 | 100 | 92 | 88 | 96 | 91
Cc1ccc(C2=NN(S(C)(=O)=O)C(c3cccs3)C2)cc1 (stereo unspecified) | 111 | 105 | 95 | 112 | 105
Cc1cccc(N(C(=O)c2snc(C(N)=O)c2N)C(C(=O)NCC2CCCO2)c2ccc3ncccc3c2)c1 (stereo unspecified) | 94 | 101 | 103 | 96 | 106
CCOc1ccccc1NC(=O)COC(=O)COc1c(Cl)cc(Cl)c2ccc(C)nc12 | 104 | 96 | 95 | 104 | 93
COc1ccc(NC(=S)N2CCC(NC(=O)c3ccco3)CC2)cc1 | 98 | 101 | 111 | 105 | 109
Cc1c(NS(=O)(=O)CC23CCC(CC2=O)C3(C)C)c(=O)n(-c2ccccc2)n1C (stereo unspecified) | 98 | 63 | ? | ? | 205*[may fluoresce violet]
COCC(=O)Nc1sc2c(c1C(=O)OC)CCCC2 | 112 | 98 | 97 | 90 | 103
SMILES | LAP4 TOR yeast | RPL19A TOR yeast | CIT2 TOR yeast | AGP1 TOR yeast | MEP2-GFP yeast
Cc1cc(=O)oc2cc(NC(=S)NNC(=O)c3c(Cl)cnn3C)ccc12 | 71 | 100 | 103 | 95 | 87
N=C1SCC(=O)N1c1ccccc1Cl | 91 | 105 | 98 | 94 | 105
Cc1cc(C)c(NS(=O)(=O)c2ccc(NC(=O)CCC(=O)O)cc2)c(C)c1 | 92 | 97 | 97 | 97 | 99
O=C(Nc1ccc(-n2cccn2)cc1)C1CCCCN1Cc1cccc2c1OCO2 (stereo unspecified) | 100 | 97 | 94 | 94 | 100
Cc1ccc(-n2c(=O)c(C#N)cc3c(=O)n4cccc(C)c4nc32)cc1 | 83 | 42*[may fluoresce violet] | ? | 22 | 150
O=C(Nc1ccccc1F)c1oc2ccccc2c1NC(=O)C1CC1 | 104 | 43*[may fluoresce violet] | ? | ? | 309*[may fluoresce violet]
CC(C)c1ccc(S(=O)(=O)/N=C2\C=C(NS(=O)(=O)c3ccccc3)C(=O)c3ccccc32)cc1 | 88 | 25*[may fluoresce violet] | ? | ? | 277*[may fluoresce violet]
CN(C)/C=C/C(=O)c1cnc(-c2ccccc2)s1 | 156*[may fluoresce violet] | 62 | . | 15 | 106
CCc1sc(C(=O)N2CCc3ccccc32)cc1C | 158* | 94 | 86 | 98 | 111
Cc1nc(Cl)c2c(n1)N(CC(N)=O)C(=O)CO2 | 90 | 105 | 104 | 101 | 103
O=C(COc1ccc2ccc(=O)oc2c1)Nc1ccc(CN2CCOCC2)cc1 | 81 | 15*[may fluoresce violet] | ? | ? | 174
CCNc1nc(Cl)nc(N(NC(C)=O)C(C)C)n1 | 102 | 94 | 81 | 98 | 87
O=c1c2c(-c3cccs3)csc2ncn1/N=C/c1ccccn1 | 156* | 82 | 83 | 100 | 91
Clc1ccc(-c2nn3cnnc3s2)c(Cl)c1 | 79 | 45*[may fluoresce violet] | ? | ? | 300*[may fluoresce violet]
COc1ccc(-c2cc(C(=O)N3CCN(C(c4ccccc4)c4ccccc4)CC3)no2)cc1OC | 100 | 95 | 92 | 101 | 99
CCOC(=O)c1c(O)c2ccccc2n(-c2ccccc2)c1=O | 100 | 58 | ? | ? | 218*[may fluoresce violet]
O=C(C1CCN(S(=O)(=O)c2cccc3nonc23)CC1)N1CCCCC1 | ? | 17*[may fluoresce violet] | ? | ? | ?
N#CCCCCN1CCCC1 | 95 | 99 | 96 | 96 | 111
Cc1cc(Nc2cccc(Cl)c2)nc(NCc2ccccc2)n1 | 96 | 102 | 100 | 97 | 98
CC1(C)C(N(O)C(=O)Nc2ccc(Cl)cc2)N(c2ccc(Cl)cc2)C(=O)N1CC(=O)NN (stereo unspecified) | 103 | 62 | ? | 23 | 269*[may fluoresce violet]
CCOc1ccccc1NC(=O)CSc1nccn1-c1ccccc1 | 90 | . | ? | ? | 264*[may fluoresce violet]
COc1cc(/C=C2/SC(=S)N(Cc3ccccc3)C2=O)ccc1O | 94 | 111 | 109 | 101 | 109
CC1CCc2c(sc(NC(=O)c3cccs3)c2C(=O)O)C1 (stereo unspecified) | 93 | 109 | 79 | 80 | 124
Cc1cccc(C)c1NC(=O)c1nc(S(=O)(=O)Cc2ccccc2)ncc1Cl | 84 | 94 | 101 | 72 | 112
COc1ccc(C(C(=O)NC(C)(C)C)N(C(=O)CCC(=O)Nc2cc(C)on2)c2ccc(C)c(C)c2)cc1 (stereo unspecified) | 86 | 57 | ? | ? | 319*[may fluoresce violet]
COc1ccc2c(c1)C(=O)N(c1ccccc1OC)C(=O)C2(C)C | 115 | 94 | 91 | 99 | 102

High-throughput results from PubChem BioAssay.
